From ChEMBL document CHEMBL3988442, “University of Dundee, Small-Polar-MMV Screening Library” (2021) come the findings set out here.

SMILES strings stand for the structures. The campaign covered roughly 48,000 compounds. About 13,000 (27%) showed an effect of 50% or more. The list shows a part of the results.

For the experiment, the system named is Wolbachia pipientis. The experiment in a line: Anti-Wolbachia Cell-Based Screen. The format is functional. The arrangement: scale not given: in the data most compounds retested in dose-response had high values. As to conditions: 5 µM.
With `Cc1cc(CN2C[C@@H]3CN(Cc4ccsc4)CCO[C@@H]3C2)no1`, the “Percent Effect” value came to -0.7027%. In the case of `CN1CCN2C[C@@H](CO)[C@H](c3ccccc3)[C@H]2C1`, the “Percent Effect” value was determined as 108.7%. Turning to `CCn1ncc(CN2CCCC(C(=O)c3ccc(Cl)cc3)C2)c1C` (stereo unspecified), the “Percent Effect” value was -8.229%. Consider `CC(C)N1CCC(N(C)c2ccnc(N(C)C)n2)CC1`, for which the “Percent Effect” value was 15.64%. As for `CC(C)=CCN1C[C@H]2CC[C@@H]1CN(Cc1cc(=O)[nH]c(=O)[nH]1)C2`, the “Percent Effect” value was 7.172%. With `C[C@H]1C[C@@H]2CCN(Cc3nccs3)C[C@H]2O1`, the “Percent Effect” value is recorded as -9.973%.

On to `Cc1noc(C)c1CN1C[C@@H]2OCCN(Cc3cnn(C)c3)[C@@H]2C1`, for which the “Percent Effect” value is -6.904%. For `CC(=O)c1cn(CC(=O)N2CCC3(CC2)OCCO3)c2ccccc12`, the “Percent Effect” value is -19.35%. `O=C1CSC(c2ccsc2)c2c(n(C3CCOCC3)[nH]c2=O)N1` (stereo unspecified): the “Percent Effect” value is reported as 12.85%. With `O=C(c1cccnc1-n1cncn1)N1CCC(Nc2ccccc2)CC1` the figure was 0.1986%. Regarding `CCN1CCN(C)C2(CCN(Cc3cccc(C)n3)CC2)C1=O.O=C(O)C(F)(F)F.O=C(O)C(F)(F)F`, the “Percent Effect” value is reported as -10.53%.

For `CC(C)(C)n1cc(C(=O)NCCN2CCOCC2)c2cccnc21`, the “Percent Effect” value is 135%. For the compound `Fc1cnc(N2CCN3C[C@H](Oc4cccnc4)C[C@H]3C2)nc1.O=C(O)C(F)(F)F.O=C(O)C(F)(F)F.O=C(O)C(F)(F)F`, the “Percent Effect” value was 90.39%. With `Cl.O=C(Cc1ccc(F)cc1)N1CCN(CC(O)C2CC2)CC1` (stereo unspecified) the figure was -12.59%. As for `COc1cccc(CCNCc2c(C)nn(C)c2N(C)C)c1`, the “Percent Effect” value is -6.952%. The same measure for `COCC(=O)NC(C)Cc1cccc(OC)c1` (stereo unspecified): -11.91%. In the case of `Cc1noc(C)c1CN1C[C@@H]2C[C@@H](C)O[C@@H]2C1.O=C(O)C(F)(F)F`, the “Percent Effect” value worked out at 94.5%. With `O=C(O)C(F)(F)F.O=C(O)C(F)(F)F.O=S(=O)(c1cccnc1)N1C[C@@H]2COC[C@]2(CN2CCOCC2)C1`, the “Percent Effect” value was -9.184%. Regarding `CSc1ncc(CN2C[C@H]3CC[C@@H]2CN(C2CCOCC2)C3)cn1`, the “Percent Effect” value is -8.939%. With `CC(C)N1CCO[C@H]2CN(C(=O)c3ccncc3F)C[C@H]21.O=C(O)C(F)(F)F`, the “Percent Effect” value is -21.77%. With `CC1=N[C@@]2(CC[C@@H]3CN(CC(C)C)C[C@@H]32)C(=O)N1` the figure was -12.28%. The same measure for `Cc1cnc(N2CCCC3(CCCN3CC(=O)N(C)C)C2)nc1.O=C(O)C(F)(F)F` (stereo unspecified): -1.71%. Consider `CCCN(CCN(C)C)C(=O)Cc1cn2ccsc2n1`, for which the “Percent Effect” value is listed as -3.087%. For the compound `COCCN1CCO[C@H]2CCN(C(=O)c3ccnnc3)CC[C@@H]21.O=C(O)C(F)(F)F`, the “Percent Effect” value was -6.928%.

Turning to `O=C(Cc1ccc(O)c(Cl)c1)N1CCN(CC2CC2)[C@@H]2CS(=O)(=O)C[C@@H]21`, the “Percent Effect” value is given as 2.879%. `COc1cc(C2SCC(=O)Nc3ccsc32)cc(OC)c1O` (stereo unspecified): the “Percent Effect” value amounted to -0.1259%. Regarding `CCC1CNCc2cc3c(C)ccc(C)c3nc2O1` (stereo unspecified), the “Percent Effect” value is recorded as 108.6%.

Turning to `CC[C@@H]1N(Cc2cccnc2)CCC[C@]12CCC(=O)N2C.O=C(O)C(F)(F)F.O=C(O)C(F)(F)F`, the “Percent Effect” value is given as 114.6%. Regarding `Cc1ccc(CN2CCO[C@H]3[C@H](OCc4cccnc4)CC[C@@H]32)o1.O=C(O)C(F)(F)F.O=C(O)C(F)(F)F`, the “Percent Effect” value is 105.6%. For `CC(C)N1CCOC(c2ccnc(N(C)C)n2)C1` (stereo unspecified), the “Percent Effect” value is on record as 82.78%. Consider `O=C(O)C(F)(F)F.c1cnc(NC[C@@H]2CCC[C@@H]3CN(Cc4cccnc4)C[C@@H]32)nc1`, for which the “Percent Effect” value was -1.894%. In the case of `Cc1nc(CN2CCCC3(CCN(c4cccnc4)C3=O)C2)cs1.O=C(O)C(F)(F)F.O=C(O)C(F)(F)F` (stereo unspecified), the “Percent Effect” value is -13.68%.

On to `CC(C)N1CCC2(CC1)C(=O)N(CCN(C)C)c1ccccc12.O=C(O)C(F)(F)F.O=C(O)C(F)(F)F`, for which the “Percent Effect” value was 103.6%. `CCc1noc(C(C)N2CCNCC2)n1` (stereo unspecified): the “Percent Effect” value was 13%.

Take `CC(C)NC(=O)[C@@H]1C[C@H]2NCC[C@H]2O1.Cl`: the “Percent Effect” value came to 109.5%. With `c1cncc(CN2CCC3(CCCN(c4nncs4)C3)C2)c1` (stereo unspecified) the figure was 3.767%; with `CN(C)C(=O)CN1CCOCC2(C1)CN(c1ncccn1)CCO2.O=C(O)C(F)(F)F` (stereo unspecified), 101.1%.

On to `CCOCC(O)CN1CCN(C(=O)Cc2ccc3c(c2)CCO3)CC1` (stereo unspecified), for which the “Percent Effect” value turned out to be -9.69%. The same measure for `Cc1cccc(CN2CC[C@@H]3[C@@H]2CCN3C(=O)c2cnoc2C)n1`: -2.884%; for `O=C1N(Cc2ccccn2)C[C@H]2CN(C3CCOCC3)CCN12`: 0.5644%. With `CC(C)C(NC(=O)c1ccco1)C(=O)N1CCC2(CC1)OCCO2` (stereo unspecified), the “Percent Effect” value came out at -15.39%.

For `CC[C@H](C)[C@@H](CO)NC(C)Cc1ccccc1F` (stereo partly specified), the “Percent Effect” value was determined as 127.2%. On to `O=C(O)C(F)(F)F.c1ccc(NC[C@@H]2CCC[C@@H]3CN(Cc4nccs4)C[C@@H]32)nc1`, for which the “Percent Effect” value is recorded as -15.69%.

`CN1CCN(c2ccc(CO)cc2F)CC1`: the “Percent Effect” value is reported as 13.78%.

`CC(=O)N1CCC2(CN(CC3CCCC3)C2)C1.O=C(O)C(F)(F)F`: the “Percent Effect” value is recorded as -16.93%. For `Cc1ccc(N2CCC3(CN(CCO)CCC3(F)F)C2)nn1.O=C(O)C(F)(F)F` (stereo unspecified), the “Percent Effect” value came out at 100.9%.

On to `CC(C)=CCN1C[C@H]2CC[C@@H]1CN(C(=O)c1c[nH]c(=O)c(Cl)c1)C2`, for which the “Percent Effect” value is given as -5.36%. With `N#Cc1ccc(N2CCC(OC3CCOCC3)CC2)cc1Cl` the figure was -7.664%; with `CCc1cc(N2CCC(NC3CN4CCC3CC4)CC2)nc(N(C)C)n1` (stereo unspecified), 2.929%; with `COC(=O)N1CC2(CCNCC2)c2cc(Cl)ccc21.Cl`, 101.7%. With `Cc1cccnc1CC(C)NC1Cc2ccccc2C1` (stereo unspecified) the figure was -26.27%; with `CS(=O)(=O)N1CCN(CC2CC2)c2ncccc2C1`, 6.456%. The same measure for `Cc1nnc(N2CCCC3(CN(Cc4ccncc4)CCO3)C2)o1.O=C(O)C(F)(F)F.O=C(O)C(F)(F)F` (stereo unspecified): -4.396%; for `Cc1cccc(CN2C(=O)C[C@H]3[C@@H]2CCN3Cc2ccco2)n1.O=C(O)C(F)(F)F.O=C(O)C(F)(F)F`: 95.2%. `COCCN1CC[C@@H]2CN(Cc3cccnc3OC)C[C@@H]2C1.O=C(O)C(F)(F)F.O=C(O)C(F)(F)F`: the “Percent Effect” value is 130.6%. The same measure for `N#Cc1ccc(C(=O)NS(=O)(=O)c2ccc(C#N)c(Cl)c2)cc1`: -4.058%; for `Cc1cc(N2CCC(NC(C)Cc3ccsc3)CC2)nc(C)n1` (stereo unspecified): 1.122%. On to `Cc1noc(C)c1CN1C[C@H](OCC2CC2)[C@H]2OCCC[C@H]21.O=C(O)C(F)(F)F`, for which the “Percent Effect” value came out at 2.314%. For `CN1C(=O)CC2(CCNCC2)c2ccccc21`, the “Percent Effect” value was -12.38%. For the compound `Cc1cc(CN2C[C@@H]3COC[C@]3(COCc3csc(C)n3)C2)no1.O=C(O)C(F)(F)F`, the “Percent Effect” value is on record as -7.222%. With `Cc1noc(C)c1CN1C[C@H]2CNC[C@H]2C1`, the “Percent Effect” value was 94.55%.

Take `COCCN1C[C@H]2[C@@H](C1)N(C(=O)COc1ccccc1)CC[C@H]2OC`: the “Percent Effect” value is 0.3223%. For `Clc1cc(N2CCN3CCCCC3C2)nc2[nH]ccc12` (stereo unspecified), the “Percent Effect” value is given as 91.81%. In the case of `c1ccc(O[C@H]2CC[C@H]3[C@H]2OCCN3Cc2nccs2)nc1`, the “Percent Effect” value worked out at -6.34%. With `Cc1cccnc1CC(C)N(C)Cc1cccs1` (stereo unspecified) the figure was -8.458%; with `CC(Cn1ccnc1)NCc1csc2c1CCCC2` (stereo unspecified), -4.512%; with `O=C(O)C(F)(F)F.O=C(O)C(F)(F)F.c1ccc(OCC2C[C@@H]3[C@@H](C2)OCCN3Cc2ccoc2)nc1` (stereo partly specified), 92.52%. On to `CNC(=O)[C@@]12CCCN(c3ncccn3)[C@@H]1CN(C)C2.O=C(O)C(F)(F)F`, for which the “Percent Effect” value came out at -0.06284%.

As for `COc1cc(CNC(C)Cn2cccn2)cc(Cl)c1OC.Cl` (stereo unspecified), the “Percent Effect” value is reported as 86.44%. With `CS(=O)(=O)NC[C@H]1OC[C@@H]2CN(Cc3cccnc3)CC[C@@H]21` the figure was 117.5%. For `Cc1cccc(CN2CC3C[C@]3(NC(=O)c3ccco3)C2)n1` (stereo partly specified), the “Percent Effect” value is -15.21%. `O=S1(=O)C[C@@H]2[C@H](C1)N(Cc1ccoc1)CCN2Cc1ccncc1`: the “Percent Effect” value is -1.69%. Regarding `CN(C)C(=O)[C@@H]1CC[C@@H]2[C@@H](CCN2Cc2ccccn2)O1.O=C(O)C(F)(F)F.O=C(O)C(F)(F)F`, the “Percent Effect” value is -15.27%. For `CN1Cc2ccccc2NC(=O)C12CCNC2` (stereo unspecified), the “Percent Effect” value was found to be 111%. On to `O=C(O)C(F)(F)F.c1coc(CNc2ncc3c(n2)C2(CCNC2)COC3)c1` (stereo unspecified), for which the “Percent Effect” value was determined as -4.361%. With `O=C(O)C(F)(F)F.O=C1[C@H]2CN(Cc3ccccc3)C[C@H]2CN1c1cncnc1` the figure was 5.118%; with `CC(C)(O)c1cn(C[C@H]2C[C@@H]3CCN2C[C@@H]3C(=O)N2CCOCC2)nn1`, -10.14%.

`Nc1ncccc1CN1C[C@@H]2CC[C@H](C1)N(CC1CC1)C2=O`: the “Percent Effect” value turned out to be 7.202%. As for `CN(C)c1cc(C2CCCNC2)ccn1.Cl.Cl` (stereo unspecified), the “Percent Effect” value is 113.5%. For `C[C@@H]1C[C@@H]2CCN(Cc3nccs3)C[C@H]2O1`, the “Percent Effect” value is recorded as -21.98%. As for `CNc1cc(C2CCCNC2)nc(C)n1.Cl.Cl` (stereo unspecified), the “Percent Effect” value worked out at 69.51%.
